Results published in PubChem BioAssay (NCI).
About 79,000 compounds went through this panel and 15% of them were active in at least one assay; those are over-represented in the sample as a whole. The source made the active and inactive calls. Cut-off read from the data, not from the text of the source: active = growth inhibition above about 70%; inactive = the rest.

Experiments:
[1] = NCI Yeast Anticancer Drug Screen. Data for the rad50 strain (AID 155);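 note: 0% = growth of vehicle-only cultures of the same strain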; settings: S. cerevisiae rad50 strain growth inhibition; at 50.0 µM; active compounds read high
Method in brief: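 Vehicle-treated cultures provide the reference for the growth inhibition reported for compound-exposed, repair-deficient yeast.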

[2] = NCI Yeast Anticancer Drug Screen. Data for the mec2-1 strain (AID 157); settings: S. cerevisiae mec2-1 strain, at 50.0 µM, active compounds read high
Method in brief: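 Cells of the genetically defined mec2-1 yeast strain are incubated with test compound. Inhibition of growth is calculated against vehicle-treated controls.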

[3] = NCI Yeast Anticancer Drug Screen. Data for the sgs1 mgt1 strain (AID 161);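 note: 0% = growth of cultures given vehicle only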; settings: S. cerevisiae sgs1 mgt1 strain, at 50.0 µM, active compounds read high
Method in brief: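 Test agents were incubated with a DNA-repair-mutant yeast strain. Growth was then read and compared against vehicle-treated controls.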

[4] = NCI Yeast Anticancer Drug Screen. Data for the cln2 rad14 strain (AID 165);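 note: 0% = growth equal to vehicle treated cultures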; settings: S. cerevisiae cln2 rad14 strain, at 50.0 µM, active compounds read high
Method in brief: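 The screen exposed genetically defined yeast (cln2 rad14) to test compounds and scored growth inhibition relative to vehicle-treated controls.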

[5] = NCI Yeast Anticancer Drug Screen. Data for the bub3 strain (AID 167); settings: S. cerevisiae bub3 mutant strain, at 50.0 µM, active compounds read high
Method in brief: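 Mutant yeast screening strain plus compound; vehicle-treated cultures serve as the 0% inhibition reference.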

[6] = NCI Yeast Anticancer Drug Screen. Data for the mlh1 rad18 strain (AID 175); settings: S. cerevisiae mlh1 rad18 strain growth inhibition; at 50.0 µM; active compounds read high
Method in brief: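 Compound-treated yeast growth, normalised to vehicle controls. Strain bears defined DNA repair mutations.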

Measured: growth inhibition

CS(=O)(=O)c1ccc(N2CCCCC2)c([N+](=O)[O-])c1
inactive: [1] 29.9% | [2] 6.05% | [3] 27.6% | [4] 16.7% | [5] 10.9% | [6] -4.9%

COc1cc(/C=C(\C)c2ccc3c(c2)OCO3)cc(OC)c1OC
inactive: [1] 15% | [2] 12.6% | [3] 35% | [4] 5.15% | [5] 12.8% | [6] -5.85%

c1ccc(-c2nc(-c3ccccc3SSc3ccccc3-c3nc(-c4ccccc4)nn3-c3ccccc3)n(-c3ccccc3)n2)cc1
inactive: [1] -14.5% | [2] -6.3% | [3] 0.8% | [4] 3.25% | [5] -8.8% | [6] 18.9%

Cc1ccc(C)c(NC(=O)C(=O)C2C(=O)C3=C(CC2(C)C)Nc2ccccc2S3)c1 (configuration not stated)
inactive: [1] -21.2% | [2] -20.2% | [3] -14.1% | [4] -21.5% | [5] -28.4% | [6] -33%

CCOC(=O)c1cc2nc(NC(=O)c3ccccc3)sc2n1C
inactive: [1] 4.85% | [2] 8.3% | [3] 7.3% | [4] 10.3% | [5] 6.4% | [6] 16.8%

COC(=O)C(CCS(=O)(=O)CC(=O)C(=O)Nc1cccc(C(C)=O)c1)C(=O)OC
inactive: [1] -12.6% | [2] -15.1% | [3] -16.1% | [4] -17.1% | [5] -26.2% | [6] -5.95%

Cc1cccc(C)c1NC(=O)C1=NC(=S)NC(c2ccccc2)C1c1nc2ccccc2s1 (configuration not stated)
inactive: [1] -5.7% | [2] -19% | [3] -15.4% | [4] 10.2% | [5] -0.85% | [6] -1.1%

Cc1ccccc1N(CCC#N)C1=NN(C(=O)CC(=O)Nc2ccccc2)C(c2ccccc2)C1 (configuration not stated)
inactive: [1] 3% | [2] 1% | [3] 12.1% | [4] 11.7% | [5] 0.85% | [6] -7.2%

Cc1cc(=O)c2c(F)ccc(F)c2[nH]1
inactive: [1] 0% | [2] 4.5% | [3] 13.9% | [4] -36.4% | [5] -7.85% | [6] 12.7%

Nc1ccc([N+](=O)[O-])c(C(=O)O)c1
inactive: [1] -10.2% | [2] -26.9% | [3] -15% | [4] 15.9% | [5] -15.1% | [6] -6.9%

CCN(CC)c1c(C)c(-c2ccccc2)oc(=O)c1Cl
inactive: [1] 0.3% | [2] -1.05% | [3] 3.7% | [4] 11.1% | [5] 6.85% | [6] 6.95%

FC(F)(F)C(F)(F)c1nc(C(F)(F)C(F)(F)C(F)(F)c2noc(C(F)(F)C(F)(F)F)n2)no1
inactive: [1] 8.5% | [2] 16.9% | [3] 15% | [4] -31.3% | [5] -3% | [6] -6.3%

c1cc2c([nH]1)CCCC2
inactive: [1] 12.5% | [2] 14.3% | [3] 2.45% | [4] 21.1% | [5] 23.6% | [6] 13.9%

CC1(C)C2CCC(C2)C1/C=C1/SC(=S)NC1=O (configuration not stated)
inactive: [1] -6.2% | [2] -1.55% | [3] 1.55% | [4] 49% | [5] 17.8% | [6] 2.85%

c1ccc2c(c1)NC(C1OC3CCCN3C1C1Nc3ccccc3S1)S2 (configuration not stated)
inactive: [1] -43.2% | [2] -6% | [3] -28.6% | [4] -1.5% | [5] -14.1% | [6] -24.4%

CC(C)/C=N/N(CCOC(=O)Nc1cccc2ccccc12)C(=O)Nc1cccc2ccccc12
inactive: [1] -4.95% | [2] -15.1% | [3] 1.75% | [4] -19.8% | [5] -8.15% | [6] 14.8%

OCC1OC(n2c(SCc3ccccc3)nc3ccccc32)C(O)C1O (configuration not stated)
inactive: [1] -3.5% | [2] 1.45% | [3] -9.1% | [4] -11.9% | [5] 6.4% | [6] 0.1%

CCCCCCCCCCCCCCCCCC(=O)NCC[N+](C)(C)C
active: [1] 99% | [2] 99.5% | [3] 99.4% | [4] 98.8% | [5] 98.8% | [6] 99.2%

NC(N)=Nc1cccc2ccccc12
inactive: [1] -1.45% | [2] 0.85% | [3] -5.65% | [4] -12.8% | [5] -0.45% | [6] -5.15%

O=C1c2ccccc2C(=O)N1/N=[N+](\[O-])N1Cc2ccccc2C1
inactive: [1] 18.4% | [2] 27.9% | [3] 24.1% | [4] -18.2% | [5] 7.65% | [6] 28.2%

CCOC(=O)/C=C/c1ccc(OCC)cc1
inactive: [1] -2.4% | [2] 2.55% | [3] -7.15% | [4] -17.2% | [5] -1.35% | [6] -21%

O=C(O)C(CCc1ccccn1)c1ccccc1 (configuration not stated)
inactive: [1] -4.2% | [2] -26.2% | [3] -26.2% | [4] -17.6% | [5] -44.4% | [6] -0.55%

O=C(O)C1CCC1C(=O)O (configuration not stated)
inactive: [1] -18.1% | [2] -24.1% | [3] -23.5% | [4] -23.9% | [5] 10.2% | [6] -2.5%

O=S(=O)(c1ccccc1)c1ccc(CBr)cc1
inactive: [1] 16.1% | [2] 1.85% | [3] -10.4% | [4] 17.5% | [5] -2.55% | [6] -8.9%

O=C(O)Cc1ccc2ccccc2c1
inactive: [1] 6.3% | [2] 13.2% | [3] 20.6% | [4] 3.6% | [5] 0.45% | [6] 48%

CC(=O)CC(=O)NC1CCCC1
inactive: [1] -25.8% | [2] -38.6% | [3] -33% | [4] -3.5% | [5] -50% | [6] -13.9%

NC(N)=Nc1ccc(CC(N)C(=O)NCC(=O)C(CC(=O)O)c2ncc(NC(=O)C(F)(F)F)o2)cc1 (configuration not stated)
inactive: [1] -17.4% | [2] -1.75% | [3] -5.15% | [4] -4% | [5] -19.6% | [6] 7.35%

Cc1ccc(N2C(=O)CSC2=S)cc1C
inactive: [1] -1.7% | [2] -15.7% | [3] -30% | [4] -38% | [5] -29% | [6] -9.5%

Clc1cccc(Cl)c1C1SCc2nc3ncccc3n21 (configuration not stated)
inactive: [1] 14.1% | [2] 16.6% | [3] 34.4% | [4] 16.9% | [5] 10.6% | [6] 0.4%

CCCCCC1CCN(C(=O)c2ccc(N)cc2)CC1
inactive: [2] 52.8% | [3] 44.8% | [4] 49% | [6] 42.7%
active: [1] 90% | [5] 94.4%

Cc1ccc(S(=O)(=O)/C(C#N)=C/NC(=S)Nc2ccc(C)cc2C)cc1
inactive: [1] -53.7% | [2] -26.9% | [3] -30.8% | [4] -41.4% | [5] -40.5% | [6] -41.4%

CCCNC1CC(n2cc(C)c(=O)[nH]c2=O)OC1CO (configuration not stated)
inactive: [1] -11.4% | [2] -7.85% | [3] -25.3% | [4] -14.7% | [5] -31.8% | [6] -26.8%

N/N=C(/Cc1nc2ccc(C(=O)c3ccccc3)cc2[nH]c1=O)C(=O)Nc1ccc([N+](=O)[O-])cc1[N+](=O)[O-]
inactive: [1] 23.4% | [2] 13.2% | [3] -3.6% | [4] -47.8% | [5] 5.2% | [6] 15.6%

CNC(=O)c1ccc(C(C)C)cc1
inactive: [1] 0.3% | [2] -1.95% | [3] -5.3% | [4] -10.7% | [5] 4.2% | [6] 0.65%

CC(C)N(C(C)C)C1C=CC(N(C(C)C)C(C)C)CC1 (configuration not stated)
inactive: [1] 5% | [2] -15.9% | [3] 2.3% | [4] -33.6% | [5] -7.3% | [6] -0.35%

N#Cc1ccccc1NC(=O)C(=O)C(C(=O)c1ccccc1-c1ccccc1)C1OC(=O)c2ccccc21 (configuration not stated)
inactive: [1] 24.4% | [2] 5.25% | [3] 11.7% | [4] -43% | [5] 2.25% | [6] 0.95%

O=C(O)C1C(C(=O)O)C2C3C4C1C1C2C3C41 (configuration not stated)
inactive: [1] 2.9% | [2] 3.15% | [3] -4.2% | [4] -21.9% | [5] 13.3% | [6] -0.15%
